Sampled rows, rich in hits. Any-hit rate of the full collection: about 3.5%.
GPR151 activ = activators of human GPR151 | Q8TDV0 | PathHunter beta-arrestin GPR151 cells, luminescence | activation, % at 11.2 µM | 1% of 650,000 active | AID 1508602; in the data active means activation above about 4.9%;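 further: 0% = median of compound wells and 100% = cells with positive control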
FBW7 activator = activators of human E3 ligase FBW7; AlphaScreen FBW7–phospho-cyclin E peptide binding, activator screen; normalized activity (activation), % at 26.1 µM; 0.13% of 650,000 active; in the data active means normalized activity above about 1.9%;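 further: purified mutant Fbw7 with reduced substrate affinity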
TEAD-YAP block = TEAD-YAP interaction inhibition; HEK-TIYL cells, TEAD-Gal4/YAP UAS-luciferase luminescence; inhibition, % at 9.12 µM; 1.4% of 640,000 active; AID 1259422; in the data active means inhibition above about 32%;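 further: 0% = median of test compound wells and 100% = reference inhibitor wells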
MITF inh = human MITF inhibition, primary screen; 0.91% of 650,000 active; AID 1259374; inhibition, % at 2.6 µM; AlphaScreen MITF homodimerization, bead proximity signal; O75030; in the data active means inhibition above about 50%;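 further: 0% = vehicle wells with protein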
Target sequence (O75030 whole entry, looked up): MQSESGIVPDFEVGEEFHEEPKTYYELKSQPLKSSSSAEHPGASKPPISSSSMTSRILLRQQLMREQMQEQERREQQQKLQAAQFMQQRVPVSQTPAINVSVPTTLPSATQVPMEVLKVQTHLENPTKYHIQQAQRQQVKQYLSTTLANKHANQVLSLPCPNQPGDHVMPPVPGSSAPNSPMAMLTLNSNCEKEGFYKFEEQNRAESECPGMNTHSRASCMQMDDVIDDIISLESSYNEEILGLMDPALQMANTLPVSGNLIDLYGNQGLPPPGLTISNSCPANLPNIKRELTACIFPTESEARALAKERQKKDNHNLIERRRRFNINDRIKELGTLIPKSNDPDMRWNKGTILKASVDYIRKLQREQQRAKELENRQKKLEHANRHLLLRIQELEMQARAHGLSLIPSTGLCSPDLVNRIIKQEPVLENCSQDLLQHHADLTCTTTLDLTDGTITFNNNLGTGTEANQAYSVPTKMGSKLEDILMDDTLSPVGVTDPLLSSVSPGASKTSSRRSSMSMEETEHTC
Numbers without * were called inactive; ! = a repeat was not active.

SMILES	GPR151 activ	FBW7 activator	TEAD-YAP block	MITF inh
Cc1cccc(NC(=O)Cc2ccc3c(c2)OCO3)n1	0	2	-30	-3
CC(=O)N(C1=C(N2CCCC2)C(=O)c2ccccc2C1=O)c1ccc(F)c(F)c1	-4	0	22	-18
O=Cc1ccccc1OCC(=O)Nc1ccccc1	-3	1	32*	15
COc1cc(C(=O)Nc2cccc([N+](=O)[O-])c2)cc(OC)c1OC	1	0	-1	11
O=C(CCl)NC(C1CCCCC1=O)C(Cl)(Cl)Cl (stereo not given)	0	0	42*	-17
COc1cccc(-c2ccc(N3CCN(C)CC3)nc2)c1	-4	0	14	-13
COc1ccc(CC(=O)Nc2cccc(-c3ccc(N4CCOCC4)nn3)c2)cc1OC	-7	0	34*	-4
Cc1cccc(N2N=C(C(=O)NNC(=O)c3cncn3-c3ccc(F)cc3)CCC2=O)c1	-1	0	-2	-2
COc1cc2c(cc1OC)C(c1cccs1)N(C(=O)c1cccnc1)CC2 (stereo not given)	-2	-1	46*	10
O=C(c1ccc2ccccc2c1)N1CCN(c2ccccn2)CC1	2	0	-1	-1
Cc1cc(C)nc(Sc2nc3ccccc3[nH]2)n1	-1	1	-31	-6
NC(N)=NS(=O)(=O)c1ccc(NC(=O)c2ccccc2C(=O)O)cc1	0	0	4	10
COC(C(=O)Nc1ccccc1C(=O)O)c1ccccc1 (stereo not given)	0	0	4	12
c1cc(-n2cnc3c(Nc4ccc5c(c4)OCO5)nc(NCCN4CCOCC4)nc32)cs1	-2	0	44*	22
Cn1nccc1Nc1nc(NC2CC2)c2ncn(-c3ccccc3)c2n1	-3	0	40*	6
CCC(=O)OCCN1C(=O)c2cccc3c(N4CCOCC4)ccc(c23)C1=O	-1	0	-3	-12
Cc1nnc(SC(=O)N2c3ccccc3Sc3ccccc32)s1	0	0	61*	7
CC(Nc1cc(N2CCN(C(=O)c3ccco3)CC2)ccc1[N+](=O)[O-])C12CC3CC(CC(C3)C1)C2 (stereo not given)	1	0	43*	-14
CC(=O)Oc1cc(OC(C)=O)c2c(=O)c(-c3ccc4c(c3)OCCCO4)coc2c1	-1	0	70*	3
CCN1C=C/C(=C/C=c2/s/c(=C\c3sc(-c4ccccc4)c(-c4ccccc4)[n+]3CC)n(CC)c2=O)c2ccccc21	-1	2.0*	8	-58
Cn1ccnc1SCC(=O)NCc1ccccc1	0	0	-12	-7
CCN1CCN(c2ncc3c(n2)CC(c2cc(OC)c(OC)c(OC)c2)CC3=O)CC1 (stereo not given)	0	0	47*	-7
O=C(N/N=C/c1ccc(O)cc1)c1ccccn1	-7	0	-24	5
CCOC(=O)COc1c(Br)cc(C=O)cc1OCC	0	0	-11	-11
Cc1nc(C)n(-c2ccc(Nc3cc(-n4cc(C)c(Nc5ccccc5)n4)ccn3)cc2)n1	2	1.9*	25	27
SMILES	GPR151 activ	FBW7 activator	TEAD-YAP block	MITF inh
CN(C)c1ccc(C(=O)N2CCN(Cc3ccc4c(c3)OCO4)CC2)cc1	1	-1	-12	-5
COc1ccc(C)cc1NC(=O)CCSCCC(=O)Nc1cc(C)ccc1OC	1	0	33*	1
CC(C)c1cc(=O)[nH]c(-n2nc(C3CC3)cc2NC(=O)C(C)(C)C)n1	1	-1	57*	3
O=c1[nH]cc(F)c(=O)[nH]1	3	0	35*!	12
CC1(C(=O)NC2CCCC2)CCC(=O)N1CCc1ccccc1 (stereo not given)	0	0	16	1
CN(C)c1ccc(CN2CCN(Cc3ccc4c(c3)OCO4)CC2)cc1	-1	0	-5	53*
Cc1cc(Nc2ccc3c(c2)OCO3)nc(-n2nc(C)cc2C)n1	-1	0	61*	-5
CC(Cc1ccco1)NC(=O)COc1ccccc1F (stereo not given)	0	0	-3	8
Cn1ncc2cc(Nc3ncc4ccc(-c5cn[nH]c5)cc4n3)ccc21	4	0	71*	22
Cc1ccc(S(=O)(=O)Nc2ccccc2C(=O)Nc2nccs2)cc1	0	0	39*	21
CCC(=O)NC(c1ccc(OC)cc1)c1c(O)ccc2ccccc12 (stereo not given)	0	0	52*	-12
Cc1cc(/C=C2\Sc3ccccc3N2C)cc(C)[n+]1N(C)C	0	0	78*	3
COc1ccc(/C=N/Nc2nnc(Cc3ccccc3)c(=O)[nH]2)cc1OC	0	0	4	15
O=C1c2cccc3c(S(=O)(=O)N4CCOCC4)ccc(c23)N1C(=O)C1CCCCC1	0	0	1	-2
O=S(=O)(c1ccc(NC(=S)N/N=C/c2ccccc2O)cc1)N1CCOCC1	0	-1	61*	68*
COc1ccc(N(C(C)C(=O)Nc2cc([N+](=O)[O-])ccc2OC)S(C)(=O)=O)cc1 (stereo not given)	0	0	51*	1
OC1CCC(Nc2nc(NC3CCN(Cc4ccccc4)CC3)c3ncn(Cc4ccc(C(F)(F)F)cc4)c3n2)CC1 (stereo not given)	3	0	49*	2
O=C(CN1CCN(C2CCCCC2)CC1)Nc1ccc(Br)cc1	0	0	10	5
Cc1ccc(-c2c[n+]3c(n2-c2ccccc2)SCC3)cc1	1	0	56*	-12
Cc1cccc(OCCOC(=O)c2ccc(S(C)(=O)=O)c([N+](=O)[O-])c2)c1	0	0	38*	7
CN1C/C(=C\c2ccncc2)C(=O)/C(=C/c2ccncc2)C1	0	0	95*	8
COc1ccc(C)cc1N1CC(C(=O)O)CC1=O (stereo not given)	1	0	-1	-10
CN(C)c1ncc(CN2CCN(Cc3ccc(F)cc3)C(CCO)C2)s1 (stereo not given)	4	0	-7	-2
COc1cc(NC(=O)c2cc3ccccc3o2)ccc1NC(=O)c1cc2ccccc2o1	0	0	0	-3
Cn1cnnc1-c1ccc(Nc2ncc(F)c(-c3ccccc3)n2)cc1	1	0	41*	16
SMILES	GPR151 activ	FBW7 activator	TEAD-YAP block	MITF inh
COC(=O)[C@@H]1CCCN1Cc1c(C(=O)N2CCOCC2)nc2c(C)cccn12	-1	0	3	-11
C=CCNc1cc(-c2ccccc2)nc2ncnn12	0	0	-3	-2
CCCCN(CC#CCC1CC(COCCC)OC1=O)CCCC (stereo not given)	-1	0	-5	25
Cc1ccc(/C=C2/CN(C)C/C(=C/c3ccc(C)o3)C2=O)o1	0	0	2	0
COc1cccc(NC(=O)Cn2c(C)cc(C)c(C#N)c2=O)c1	-1	0	2	-2
CC(=O)N(C1=C(N2CCCCC2)C(=O)c2ccccc2C1=O)c1cccc(Cl)c1	0	0	-2	56*
CC(Oc1ccccc1F)C(=O)Nc1cccc(-c2ccc(N3CCOCC3)nn2)c1 (stereo not given)	-2	0	42*	16

Screens from PubChem.
